“And” between values parts separate entries of the source, which are not always exact repeats. Identical values can stand only once. ± gives the standard deviation of the averaged measurements.

Conditions in all cases: concentration: 10 µM; 24 h
Assay [1] relates to HCC1569. The assay can be described thus: cell number relative to DMSO (% of DMSO); higher = more cells (less growth inhibition / toxicity). The method in brief:
(§1)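 Treatment: HCC1569 and TDF cells, 800 per well in 384-well plates with RPMI and 10% FBS, were given compounds at 10 µM for 24 h at 37 °C, in triplicate. Readout: after 3.7% formaldehyde fixation, cells were stained with a rabbit anti-H1.0 antibody, an AlexaFluor 647 secondary and DAPI. Reported values are H1.0 nuclear intensity or cell number as percent of the plate control, taken as the median of replicates, with positional smoothing for HCC1569.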

The subject of assay [2] is TDF. The description is as above. The method in brief: as §1
Assay [3] concerns TDF. The assay can be described thus: H1.0 immunofluorescence intensity relative to DMSO (% of DMSO); higher = stronger H1.0 induction, active = 120 or more. The method in brief:
as §1

For assay [4], the system named is HCC1569. As to the kind of experiment: H1.0 immunofluorescence intensity relative to DMSO (% of DMSO); higher = stronger H1.0 induction, active = 140 or more. The method in brief:
as §1
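Throughout, for H1.0 immunofluorescence intensity relative to DMSO: TDF is a line of transformed human dermal fibroblasts of mesenchymal origin.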
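Throughout, for cell number relative to DMSO: TDF denotes transformed human dermal fibroblasts of mesenchymal origin.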

On to `NC(=S)NCCCC(N)C(=O)O` (centres undefined) [Thiocitrulline], for which the values for the cell number in the assay with HCC1569 [1] and in the assay with TDF [2] were 104 and 112, respectively. In addition, the H1.0 immunofluorescence intensity with TDF [3] is 91.5 (inactive); in the assay with HCC1569 [4], 95.7 (inactive).
In the case of `O=C(O)CCC(=O)N1CCC[C@H]1C(=O)O` [N-Succinyl-L-proline], the cell number in the assay with HCC1569 [1] worked out at 99.6; in the assay on TDF [2], 100. For the same compound, the values for the H1.0 immunofluorescence intensity with TDF [3] and in the assay with HCC1569 [4] were 102 (inactive) and 104 (inactive), respectively.
For `Cc1[nH]c2ccccc2c1C1=C(NCCc2ccc(F)cc2)C(=O)N(C)C1=O`, the cell number is 82.4 in the assay with HCC1569 [1] and 59 with TDF [2]. In addition, the H1.0 immunofluorescence intensity was 137 (active) in the assay with TDF [3] and 113 (inactive) in the assay on HCC1569 [4].
Consider `Cc1ccccc1C=CC1=NCCN1.O=C(O)C(=O)O` [Metrazoline oxalate], for which the cell number with HCC1569 [1] was determined as 96.3; with TDF [2] it was 81. In addition, the H1.0 immunofluorescence intensity is 102 (inactive) in the assay on TDF [3] and 124 (inactive) in the assay on HCC1569 [4].
Consider `CC1=NC(=NNc2ccc(C(=O)[O-])cc2)C(COP(=O)([O-])[O-])=C(C=O)C1=O.[Na+].[Na+].[Na+]`, for which the cell number in the assay on HCC1569 [1] worked out at 101; in the assay with TDF [2] it was 103. Also, the H1.0 immunofluorescence intensity in the assay with TDF [3] was 93.5 (inactive); in the assay with HCC1569 [4], 103 (inactive).
On to `O=S(=O)(NCCNCC=Cc1ccc(Br)cc1)c1cccc2cnccc12`, for which the cell number in the assay with HCC1569 [1] is 92.1 and 91.5; in the assay on TDF [2] it was 98.1 and 96.7. The H1.0 immunofluorescence intensity with TDF [3] was 93.6 (inactive) and 99.1 (inactive); in the assay on HCC1569 [4], 84.2 (inactive) and 136 (inactive).
Take `c1ccc2c(Oc3nc(Nc4ccc(N5CCOCC5)cc4)c4ncn(C5CCCCC5)c4n3)cccc2c1`: the cell number in the assay with HCC1569 [1] is 84.3; in the assay with TDF [2], 92.2. The H1.0 immunofluorescence intensity in the assay on TDF [3] was 101 (inactive); in the assay with HCC1569 [4], 150 (active).
`Cc1c(CC(C)(C)C(=O)O)n(Cc2ccc(Cl)cc2)c2ccc(F)cc12`: the results for the cell number in the assay with HCC1569 [1] and in the assay on TDF [2] were 107 and 86.5, respectively. Also, the figures for the H1.0 immunofluorescence intensity with TDF [3] and in the assay on HCC1569 [4] were 105 (inactive) and 99.6 (inactive), respectively.
Consider `c1cc(-c2cnn3cc(-c4ccc(OCCN5CCCCC5)cc4)cnc23)ccn1` [AMPK Inhibitor,                  Compound C], for which the cell number in the assay with HCC1569 [1] and in the assay with TDF [2] was 102 each time. Besides, the H1.0 immunofluorescence intensity in the assay with TDF [3] is 85.8 (inactive); in the assay on HCC1569 [4], 106 (inactive).
In the case of `CC1COc2c(N3CCN(C)CC3)c(F)cc3c(=O)c(C(=O)O)cn1c23` (centres undefined) [Ofloxacin], the cell number in the assay with HCC1569 [1] is 101.5 ± 0.68; in the assay with TDF [2] it was 101 ± 5.3. The H1.0 immunofluorescence intensity was 95 (inactive) in the assay with TDF [3] and 96.5 (inactive) in the assay on HCC1569 [4].
For the compound `COc1cc2ccc(=O)oc2cc1O` [Scopoletin], the cell number with HCC1569 [1] is 101; in the assay with TDF [2], 113. In addition, the H1.0 immunofluorescence intensity was 101 (inactive) in the assay on TDF [3] and 88.9 (inactive) with HCC1569 [4].

(Values after the supplement of paper PMC7156485.)
